JMJD2A Tudor inh – blocks the human JMJD2A Tudor domain; O75164; AlphaScreen JMJD2A-Tudor / H3K4me3 peptide binding; Potency, µM (top dose mostly 114 µM), without a hit: at the top dose activity change, negative = inhibition, most hits filed as inhibitors; 390,000 compounds, 4.4% hits; also: % is scaled to controls: 0 for no effect and ±100 for the full control effect; nearly all actives have a fitted effect of over 50% in size
G9a inh – blocks human histone lysine methyltransferase G9a. 350,000 compounds, 8.8% hits. G9a H3K9 monomethylation, AlphaScreen, 2 h. Potency, µM (series often up to 102 µM), for inactives: at the top dose activity, negative = inhibition, most hits filed as inhibitors. AID 504332. Q96KQ7; also: % is scaled to controls: 0 for no effect and ±100 for the full control effect; nearly all actives have a fitted effect of over 75% in size
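Chemiluminescent proximity detection of H3K9 monomethylation, read after 10 min bead incubation in the dark. Reaction: 20 nM G9a, 500 nM biotin-H3K9 peptide, 20 uM SAM cofactor, 2 h, room temperature, following 15 min enzyme-compound preincubation.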
Sfp inh – inhibitors of Bacillus subtilis Sfp phosphopantetheinyl transferase | Q9F4F7 | AID 1490 | Potency, µM, without a hit: largest response in the series, negative = inhibition, usual class: inhibitors | 310,000 compounds, 3.5% hits | Biochemical Sfp PPTase activity, qHTS;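 also: the enzyme is Sfp with the accession as filed and its product quenches rhodamine fluorescence; 0% = enzyme reaction without inhibitor and -100% = no enzyme wells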
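Fluorescence-quenching assay with 15 nM Sfp, 5 uM rhodamine-CoA and 12.5 uM BHQ-2-labelled ybbR peptide in pH 7.6 Hepes/MgCl2 buffer. Enzyme was pre-incubated with compound for 15 min at room temperature. Rate was taken from the 30-min fluorescence change (525/598 nm).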
BAZ2B block – BAZ2B (human) inhibition. Q9UIF8. AlphaScreen BAZ2B-H3K14Ac peptide displacement. Potency, µM (titrated, usually from 114 µM), for inactives: top-dose activity change, negative = inhibition, actives largely listed as inhibitors. 360,000 compounds, 4.4% hits. AID 504333; also: % is scaled to controls: 0 for no effect and ±100 for the full control effect; nearly all actives have a fitted effect of over 60% in size
Target sequence (Q9UIF8 whole entry, looked up): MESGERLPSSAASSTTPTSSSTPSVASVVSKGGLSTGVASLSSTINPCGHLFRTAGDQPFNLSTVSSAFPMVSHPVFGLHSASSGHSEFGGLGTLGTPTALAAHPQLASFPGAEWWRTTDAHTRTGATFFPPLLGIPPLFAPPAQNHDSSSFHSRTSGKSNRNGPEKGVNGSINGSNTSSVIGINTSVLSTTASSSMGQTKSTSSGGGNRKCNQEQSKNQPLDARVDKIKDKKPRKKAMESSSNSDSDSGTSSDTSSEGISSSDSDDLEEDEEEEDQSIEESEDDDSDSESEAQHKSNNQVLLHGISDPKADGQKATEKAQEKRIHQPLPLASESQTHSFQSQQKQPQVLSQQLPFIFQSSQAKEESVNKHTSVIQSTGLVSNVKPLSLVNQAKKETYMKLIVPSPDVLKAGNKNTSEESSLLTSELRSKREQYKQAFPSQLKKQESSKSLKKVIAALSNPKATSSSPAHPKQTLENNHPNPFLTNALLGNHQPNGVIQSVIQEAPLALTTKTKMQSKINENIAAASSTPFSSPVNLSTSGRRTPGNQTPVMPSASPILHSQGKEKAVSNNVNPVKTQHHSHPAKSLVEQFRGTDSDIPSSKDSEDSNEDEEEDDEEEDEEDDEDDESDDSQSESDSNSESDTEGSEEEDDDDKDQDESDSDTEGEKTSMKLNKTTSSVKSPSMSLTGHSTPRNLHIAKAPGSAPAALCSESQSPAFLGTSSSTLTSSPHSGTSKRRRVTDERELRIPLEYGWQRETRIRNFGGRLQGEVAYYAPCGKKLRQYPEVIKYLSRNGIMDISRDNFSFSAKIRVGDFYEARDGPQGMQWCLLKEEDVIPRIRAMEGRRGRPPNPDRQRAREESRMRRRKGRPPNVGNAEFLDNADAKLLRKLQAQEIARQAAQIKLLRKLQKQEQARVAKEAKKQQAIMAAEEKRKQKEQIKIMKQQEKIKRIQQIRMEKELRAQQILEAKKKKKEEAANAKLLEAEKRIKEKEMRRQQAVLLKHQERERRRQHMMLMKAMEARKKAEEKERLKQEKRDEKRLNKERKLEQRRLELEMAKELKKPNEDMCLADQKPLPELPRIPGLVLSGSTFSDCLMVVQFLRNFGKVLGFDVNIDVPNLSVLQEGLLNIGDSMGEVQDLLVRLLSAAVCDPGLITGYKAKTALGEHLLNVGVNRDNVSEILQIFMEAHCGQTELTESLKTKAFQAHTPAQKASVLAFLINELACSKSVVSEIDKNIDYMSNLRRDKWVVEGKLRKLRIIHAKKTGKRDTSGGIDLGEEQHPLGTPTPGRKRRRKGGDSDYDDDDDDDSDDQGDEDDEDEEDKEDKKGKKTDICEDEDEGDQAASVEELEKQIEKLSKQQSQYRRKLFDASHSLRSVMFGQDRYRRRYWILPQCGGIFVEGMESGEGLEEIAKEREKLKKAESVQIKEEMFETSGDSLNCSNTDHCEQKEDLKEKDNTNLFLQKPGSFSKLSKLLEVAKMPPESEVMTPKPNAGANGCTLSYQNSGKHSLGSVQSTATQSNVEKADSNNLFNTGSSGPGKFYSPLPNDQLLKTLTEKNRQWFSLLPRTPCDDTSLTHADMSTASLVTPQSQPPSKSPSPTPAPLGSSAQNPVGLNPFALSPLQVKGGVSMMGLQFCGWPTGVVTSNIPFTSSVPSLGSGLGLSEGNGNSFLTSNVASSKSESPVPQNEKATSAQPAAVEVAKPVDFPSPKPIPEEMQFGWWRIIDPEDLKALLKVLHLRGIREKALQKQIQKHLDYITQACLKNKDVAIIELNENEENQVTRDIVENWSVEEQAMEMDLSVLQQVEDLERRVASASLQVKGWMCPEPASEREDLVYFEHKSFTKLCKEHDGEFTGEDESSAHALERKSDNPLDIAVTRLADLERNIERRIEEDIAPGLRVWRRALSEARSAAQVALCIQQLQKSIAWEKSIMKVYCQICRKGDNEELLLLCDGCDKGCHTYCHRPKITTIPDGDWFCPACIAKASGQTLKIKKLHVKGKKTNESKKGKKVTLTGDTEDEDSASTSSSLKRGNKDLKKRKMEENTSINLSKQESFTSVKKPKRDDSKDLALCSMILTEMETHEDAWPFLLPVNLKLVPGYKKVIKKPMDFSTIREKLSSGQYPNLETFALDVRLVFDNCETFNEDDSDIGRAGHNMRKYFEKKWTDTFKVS
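Inhibition is scored as reduced AlphaScreen emission. The BAZ2B/b-H3(5-23)K14Ac complex (50 nM each) in PBS pH 7.4, 0.01% Tween-20 meets compound (up to 110 uM) for 30 min at RT before bead addition.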
HP1b binding inh – HP1-beta chromodomain-methylated histone interaction inhibition. AlphaScreen HP1-beta / biotin-H3K9me3 peptide binding. Potency, µM (top dose mostly 114 µM), inactives show at the top dose activity change, negative = inhibition, usual class: inhibitors. 390,000 compounds, 0.56% hits. AID 540317; also: nearly all actives have a fitted effect of over 70% in size
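Compound inhibition of the preformed complex between 50 nM HP1-beta and 50 nM biotinylated H3K9me3 peptide was read by AlphaScreen. Buffer was PBS pH 7.4 with 0.01% Tween-20. Incubations ran 30 min at room temperature, with 10 ug/mL donor/acceptor beads.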
* marks the source's active call; other numbers are inactive results; ? = inconclusive; . = not tested or not shown; [ ] = dose if it differs, or a comment. A selection: hits, their analogues and other compounds. The true share with any hit is near 12%. Calls follow the shape of the dose curve; as a rule, active = well fitted curve in the direction sought with a large enough effect; inconclusive = small, poorly fitted or top-dose-only effect, or another doubt; inactive = no such curve, though single readings can be large; an effect the other way counts as inactive or inconclusive. Potency is read from the fitted curve at half-maximal effect.

SMILES	JMJD2A Tudor inh	G9a inh	Sfp inh	BAZ2B block	HP1b binding inh
Cc1ccc2c(c1)[nH]c1c(=O)n(CCN3CCNCC3)cnc12	-18%	45µM*	16%	0%	35%
O=[N+]([O-])/C(C(Cl)=C(Cl)Cl)=C(\Sc1ccccc1)N1CCCCC1	?	40µM*	-15%	?	-10%
COc1ccc(C(C)=O)cc1COC(=O)CCNS(=O)(=O)c1ccc(C)cc1	-10%	50µM*	.	8%	-1%
CCCCOC(=O)NC1CCS(=O)(=O)C1 (configuration not stated)	-6%	-11%	1%	?	11%
O=C1C(=C(c2ccccc2)c2ccccc2)Nc2ccccc21	28µM*	-147%[59 µM]	3%	11µM*	16µM*
Cc1cccc2cc3c(N)c(C(=O)N4CCc5ccccc54)sc3nc12	-22%	1.4µM*	1%	-7%	25%
N#Cc1c(-c2ccccc2)[nH]c(=O)[nH]c1=O	-7%	-8%	16%	6%	29%
Cc1ccc(S(=O)(=O)Nc2cc(C(F)(F)F)ccc2N2CCOCC2)c(C)c1	-8%	50µM*	-9%	8%	32%
O=C(c1cccc(S(=O)(=O)N2CCCCCC2)c1)N1CCN(c2ccccc2)CC1	-6%	-3%	-8%	-27%	31%
COc1cccc(NC(=O)CSc2nc3ccccc3n2C)c1	?	3%[59 µM]	3%	-9%	-6%
COc1ccc(-c2noc(CSc3nnc(Cc4ccccc4)n3-c3cccc(C)c3)n2)cc1OC	-21%	?	-4%	-32%	11%
CNC(=S)N(Cc1ccco1)Cc1cc2cc(OC)ccc2[nH]c1=O	-22%	.	1%	-8%	-3%
CC[C@@]1(c2ccccc2OC)C(=O)N(C(=O)OC)N1C(=O)OC	-17%	.	2%	-1%	37%
COc1cccc(CC2(CO)CCCN(Cc3[nH]c4ccc(C)cc4c3C)C2)c1 (configuration not stated)	-22%[11.4 µM]	45µM*	-2%	?	-19%
C#CCOCCOCCOCCNc1nc(N2CCN(C(=O)[C@H](CCCCN)n3cc(CN)nn3)CC2)nc(N2CCN(C(=O)[C@H](CO)n3cc([C@@H](N)C(C)C)nn3)CC2)n1	-32%	.	.	.	46%
CCN(CC)CCCCCOc1ccccc1OC	-14%	-35%	10%	-10%	12%
COc1ccccc1N1CCN(C(=O)c2c3c(nc4ccccc24)C(=O)N(C2CCCCC2)C3)CC1	-2%	0%[59 µM]	.	-3%	56%
Oc1nc(Nc2ccc(Cl)cc2Cl)sc1/C=C1\C=Nc2ccccc21	?	4.5µM*	?	?	?
S=c1nc(-c2ccccc2)n(CCCN2CCOCC2)c2c1CCCC2	-17%	8%[59 µM]	0%	.	-4%
C=CCN(CC=C)C(=O)COC(=O)c1ccc(Sc2ncn[nH]2)c([N+](=O)[O-])c1	-21%	28µM*	6%	?	-1%
Oc1ccc(/C=N/NC2=NCCCCC2)cc1	-12%	40µM*	5%	1%	32%
CC(=O)OCCCn1c(C)[n+](C)c2cc(Cl)c(Cl)cc21	32µM*	32µM*	1%	-30%	-28%
COc1ccc(OC)c(S(=O)(=O)NCC(c2ccco2)N2CCc3ccccc32)c1 (configuration not stated)	?	50µM*	.	?	-34%
Cc1cccc(C(=O)N2CCC(=O)N([C@H](COCc3cccc(C(F)(F)F)c3)Cc3ccccc3)CC2)c1	.	10%[59 µM]	9%	.	.
COc1ccc(CCNc2oc(COc3ccc(Br)cc3)nc2C#N)cc1OC	?	40µM*	4%	?	28%
SMILES	JMJD2A Tudor inh	G9a inh	Sfp inh	BAZ2B block	HP1b binding inh
Cc1cc(Cl)ccc1OCC(=O)Nc1c(C(=O)c2ccccc2)oc2ccccc12	-2%	-2%[59 µM]	.	-1%	30%
O=C1C(=O)N(Cc2cccnc2)C(c2ccc(Br)cc2)/C1=C(\O)c1ccc2c(c1)OCCO2 (configuration not stated)	-14%	10%[59 µM]	18%	-14%	18%
Cc1ccc(C2NC(=O)c3c(sc4c3CCN(C)C4)N2)s1 (configuration not stated)	?	?	-2%	-30%	-31%
COc1ccc(N(CC(=O)NCCC(C)C)C(=O)c2snc(C(=O)NC3CCCCC3)c2N)c(OC)c1	-27%	-5%	14%	11%	7%
Cc1ccc(SC(C)C(=O)N2CCN(c3ccccc3)CC2)cc1 (configuration not stated)	-23%	1%	16%	-21%	39%
CC(C)=Cc1oc2ccc([N+](=O)[O-])cc2c1N1CC(C)OC(C)C1 (configuration not stated)	-12%	14µM*	-9%	63µM*	?
O=c1c2ccccc2nc(/C=C/c2cccnc2)n1CCc1ccccc1	18µM*	50µM*	-10%	35µM*	-23%
COc1cccc(C(=O)Oc2ccc(/C=N/Nc3ccc(C(=O)O)cc3)cc2OC)c1	?	.	?	50µM*	-6%
Cc1cccc(OC(=O)c2sc(Cl)nc2C)c1	13%	80%	5%	58%	73%
CCOCCCn1c(SC(C(=O)Nc2cc(C)ccc2C)c2ccccc2)nnc1-c1ccc(Cl)cc1 (configuration not stated)	-1%	12%[59 µM]	12%	-2%	37%
COc1ccc(CN2C(=O)[C@@H]3C(c4ccc(F)cc4)=NO[C@@H]3C2=O)cc1	-16%[11.4 µM]	-39%	-1%	14%	69%
Cc1cc(-c2csc(N)n2)c(C)n1CCc1ccccc1	45µM*	?	45µM*	45µM*	-18%
CCCCn1c(SCC(=O)c2ccc3c(c2)OCCO3)nnc1-c1ccco1	-21%	?	50µM*	-26%	21%
CCc1noc(C)c1C(=O)OCC(=O)Nc1ccccc1SC	1%	5%	.	3%	27%
N/C(=N\OC(=O)c1ccc([N+](=O)[O-])cc1Cl)c1ccccn1	?	20µM*	3%	56µM*	-22%
Cc1cc(C)cc(NC2=C(c3ccccc3)C(=O)c3ccccc32)c1	13µM*	8.9µM*	.	13µM*	?
COC(=O)c1sc2cccc(F)c2c1S(=O)(=O)Nc1ccc(N(C)C)cc1	?	11µM*	.	?	-12%
Oc1c(CN2CCOCC2)cc(COCc2ccccc2)c2cccnc12	25µM*	?	22%	11µM*	6%
Cc1ccc(CN2CCN(c3cccc4[nH]ccc34)CC2)cc1	?	?	-2%	?	-14%
[C-]#[N+]/C(C#N)=C\c1cc(C(C)(C)C)c(O)c(C(C)(C)C)c1	.	.	45µM*	.	.
CC(C)CNS(=O)(=O)c1cc(C(=O)N2CC(C)OC(C)C2)c(Cl)cc1Cl (configuration not stated)	-9%	21%[12.7 µM]	6%	-23%	17%
COc1ccccc1NS(=O)(=O)c1cc(NC(=O)COc2ccccc2F)ccc1N1CCOCC1	-19%	.	.	.	18µM*

Compound activity deposited in PubChem by National Center for Advancing Translational Sciences (NCATS).
